# Where a name gives a salt, the structure may show the parent alone.
# Legend:
# Details in all cases: incubation time: 27 h, anaerobic, 37 °C;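 for the amine columns active = adjusted P below 0.05 in both replicates with a change the same way and a mean fold change under 0.8 or over 1.25; inactive = the rest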
# [1] = system: Clostridium sporogenes DSM 1664; test: growth (OD595) fold change vs plate DMSO controls (fold change (ratio)); higher = more growth
# Outline: (§1)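 The measure reported is growth, taken as fold change against the median of DMSO controls on the same plate. Anaerobic mGAM cultures in 96-well plates (27 h, 37 °C) were read at 595 nm, blank-subtracted, corrected for compound background using 20 µM compound solutions in water, and multiplied by a calibration factor of 5 to give OD. Any fold change above 1.5 became NA, and 2 biological replicates were averaged.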
# Escherichia coli IAI1 [2] = test: as above
# Outline: as §1
# [3] = system: Klebsiella aerogenes DSM 30053; test: as above
# Outline: as §1
# [4] = system: Ruminococcus gnavus DSM 108212; test: as above
# Outline: as §1
# [5] = system: Klebsiella aerogenes DSM 30053; test: fold change of Histamine concentration vs plate DMSO controls (fold change (ratio)); higher = more amine produced, active = hit call of the paper (significant change in both replicates, either direction)
# Outline: (§2)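 Amine values are fold changes relative to DMSO-only wells on the same plate. They derive from 27 h, 37 °C anaerobic mGAM cultures of four gut bacterial strains in 80 µL wells, dosed at 20 µM final, or 50 µM final for sweeteners. Extraction of the whole culture, LC–triple-quadrupole MS in dynamic MRM mode, external calibration curves and within-batch drift correction were used, with 2 biological replicates averaged.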
# [6] = system: Clostridium sporogenes DSM 1664; test: fold change of Tryptamine concentration vs plate DMSO controls (fold change (ratio)); higher = more amine produced, active = hit call of the paper (significant change in both replicates, either direction)
# Outline: as §2
# [7] = system: Ruminococcus gnavus DSM 108212; test: as above
# Outline: as §2
# Escherichia coli IAI1 [8] = test: fold change of Putrescine concentration vs plate DMSO controls (fold change (ratio)); higher = more amine produced, active = hit call of the paper (significant change in both replicates, either direction)
# Outline: as §2
# [9] = system: Klebsiella aerogenes DSM 30053; test: as above
# Outline: as §2
# Escherichia coli IAI1 [10] = test: fold change of Cadaverine concentration vs plate DMSO controls (fold change (ratio)); higher = more amine produced, active = hit call of the paper (significant change in both replicates, either direction)
# Outline: as §2
# [11] = system: Klebsiella aerogenes DSM 30053; test: as above
# Outline: as §2
# [12] = system: Ruminococcus gnavus DSM 108212; test: fold change of 2-Phenylethylamine concentration vs plate DMSO controls (fold change (ratio)); higher = more amine produced, active = hit call of the paper (significant change in both replicates, either direction)
# Outline: as §2
Structure (SMILES),growth [1],growth (Escherichia coli IAI1 [2]),growth [3],growth [4],fold change of Histamine concentration [5],fold change of Tryptamine concentration [6],fold change of Tryptamine concentration [7],fold change of Putrescine concentration (Escherichia coli IAI1 [8]),fold change of Putrescine concentration [9],fold change of Cadaverine concentration (Escherichia coli IAI1 [10]),fold change of Cadaverine concentration [11],fold change of 2-Phenylethylamine concentration [12]
Nc1c(Br)cc(Br)cc1CN[C@H]1CC[C@H](O)CC1 [Ambroxol hydrochloride] (20 µM),0.943,1.07,0.958,0.75,1.03 (inactive),1.04 (inactive),1 (inactive),1.05 (inactive),1 (inactive),1.01 (inactive),0.991 (inactive),0.985 (inactive)
CCC1(c2ccccc2)NC(=O)N(C)C1=O (stereo not drawn) [Mephenytoin] (20 µM),0.908,1.05,1.11,1.14,0.905 (inactive),1.09 (inactive),1.02 (inactive),1.06 (inactive),1.02 (inactive),1.01 (inactive),1.02 (inactive),1.03 (inactive)
CCCc1c2oc(C(=O)O)cc(=O)c2cc2c(=O)cc(C(=O)O)n(CC)c12 [Nedocromil sodium] (20 µM),0.949,0.993,1,0.981,1.06 (inactive),0.924 (inactive),0.987 (inactive),0.999 (inactive),1.01 (inactive),1.04 (inactive),0.984 (inactive),1 (inactive)
CCOC(=O)[C@H](CCc1ccccc1)N[C@@H](C)C(=O)N1[C@H](C(=O)O)C[C@@H]2CCC[C@@H]21 [Ramipril] (20 µM),1.06,0.984,1.13,1.19,0.948 (inactive),0.963 (inactive),0.966 (inactive),0.999 (inactive),1.05 (inactive),0.964 (inactive),1.05 (inactive),0.911 (inactive)
Cc1cc(=O)n(-c2ccccc2)n1C [Antipyrine] (20 µM),1.04,0.959,1.03,0.869,0.98 (inactive),1.03 (inactive),1.01 (inactive),0.999 (inactive),1 (inactive),1.01 (inactive),0.999 (inactive),1.02 (inactive)
Oc1c(Br)cc(Br)c2cccnc12 [Broxyquinoline] (20 µM),0.98,0.92,0.951,0.643,1.09 (inactive),0.919 (inactive),0.562 (active),1.03 (inactive),1.02 (inactive),1.2 (inactive),0.968 (inactive),0.6 (inactive)
Oc1ncnc2[nH]ncc12 [Allopurinol] (20 µM),1.03,0.942,0.974,1.02,1.03 (inactive),1.04 (inactive),1.01 (inactive),1.09 (inactive),1 (inactive),1.01 (inactive),1.01 (inactive),1.02 (inactive)
O=[N+]([O-])c1ccc2c(c1)Cc1ccccc1-2 [2-Nitrofluorene] (20 µM),0.873,0.978,0.973,0.994,0.997 (inactive),1 (inactive),1.04 (inactive),0.97 (inactive),1 (inactive),1.04 (inactive),0.995 (inactive),1.02 (inactive)
COc1ccccc1OCC(O)CO (stereo not drawn) [Guaifenesin] (20 µM),1.09,0.954,0.98,1.03,1.05 (inactive),1.04 (inactive),1.05 (inactive),1.04 (inactive),1.01 (inactive),0.991 (inactive),0.988 (inactive),1.1 (inactive)
O=C(O)CNC(=O)C(CS)Cc1ccccc1 (stereo not drawn) [Thiorphan] (20 µM),1.06,1.02,1.05,0.855,0.964 (inactive),1.22 (inactive),1.04 (inactive),0.969 (inactive),0.983 (inactive),0.956 (inactive),1.02 (inactive),1.02 (inactive)
CS(=O)(=O)c1ccc([C@@H](O)[C@@H](CO)NC(=O)C(Cl)Cl)cc1 [Thiamphenicol] (20 µM),0.937,0.551,0.468,0.18,0.0658 (active),0.738 (active),0.141 (active),0.321 (active),0.426 (active),1.17 (inactive),0.957 (inactive),0.145 (active)
COC(=O)[C@H](c1ccccc1Cl)N1CCc2sccc2C1 [Clopidogrel] (20 µM),1.01,1.25,0.982,0.969,1.06 (inactive),0.986 (inactive),0.963 (inactive),1.23 (inactive),1.02 (inactive),0.975 (inactive),0.996 (inactive),0.941 (inactive)
OC[C@H]1O[C@H](O[C@H]2O[C@H](CO)[C@@H](O)[C@H](O)[C@H]2O)[C@H](O)[C@@H](O)[C@@H]1O [Trehalose] (50 µM),0.902,1.07,1.03,1.06,0.94 (inactive),1.16 (inactive),1.09 (inactive),1 (inactive),0.901 (inactive),0.831 (inactive),1.06 (inactive),1.15 (inactive)
NC1CCN(c2c(F)cc3c(=O)c(C(=O)O)cn(C4CC4)c3c2Cl)C1 (stereo not drawn) [Clinafloxacin] (20 µM),0.00892,0.0142,0.102,0.356,0.118 (active),0.0514 (active),0.337 (active),0.703 (inactive),0.647 (active),0.233 (active),0.942 (inactive),0.36 (active)
NC[C@H]1O[C@H](O[C@H]2[C@H](O)[C@@H](O[C@H]3O[C@H](CO)[C@@H](O)[C@H](N)[C@H]3O)[C@H](N)C[C@@H]2N)[C@H](N)[C@@H](O)[C@@H]1O [Kanamycin B] (20 µM),1.05,0.89,0.765,0.976,0.723 (active),0.998 (inactive),0.923 (inactive),0.882 (inactive),1 (inactive),1.08 (inactive),0.978 (inactive),0.945 (inactive)
CCC(=O)O[C@]1(C(=O)CCl)[C@@H](C)C[C@H]2[C@@H]3CCC4=CC(=O)C=C[C@]4(C)[C@@]3(F)[C@@H](O)C[C@@]21C [Clobetasol propionate] (20 µM),1.36,1.06,1.06,0.908,0.98 (inactive),1.02 (inactive),0.96 (inactive),0.988 (inactive),1.02 (inactive),1.01 (inactive),0.999 (inactive),0.936 (inactive)
CC(C)NCC(O)c1cc(O)cc(O)c1 (stereo not drawn) [Metaproterenol sulfate] (20 µM),0.982,1.03,1.02,1.17,0.981 (inactive),1.03 (inactive),0.957 (inactive),1.03 (inactive),0.979 (inactive),0.974 (inactive),0.992 (inactive),0.938 (inactive)
CCC(NC(C)C)C(O)c1ccc(O)c2[nH]c(=O)ccc12 (stereo not drawn) [Procaterol hydrochloride] (20 µM),1.07,1.02,1.03,1.02,1.01 (inactive),1.02 (inactive),1.1 (inactive),0.978 (inactive),0.949 (inactive),0.922 (inactive),1.06 (inactive),1.14 (inactive)
CCCc1nn(C)c2c(=O)[nH]c(-c3cc(S(=O)(=O)N4CCN(C)CC4)ccc3OCC)nc12 [Sildenafil] (20 µM),1.23,1.01,1.02,1.14,0.993 (inactive),1.06 (inactive),1.15 (inactive),0.921 (inactive),0.98 (inactive),0.87 (inactive),1.04 (inactive),1.24 (inactive)
C[C@@H](CN1CC(=O)NC(=O)C1)N1CC(=O)NC(=O)C1 [Dexrazoxane hydrochloride] (20 µM),1.26,1.01,1.05,0.949,1.01 (inactive),0.997 (inactive),1.03 (inactive),0.979 (inactive),1.02 (inactive),0.988 (inactive),1.01 (inactive),1.02 (inactive)
"CCN(CC)CCOc1ccc(C(=C(Cl)c2ccccc2)c2ccccc2)cc1 [(Z,E) Clomiphene citrate] (20 µM)",1.06,1,1.02,1.01,0.973 (inactive),1.05 (inactive),0.655 (active),0.961 (inactive),0.981 (inactive),0.955 (inactive),1.01 (inactive),0.804 (inactive)
O=C(c1ccc(OCCN2CCCCC2)cc1)c1c(-c2ccc(O)cc2)sc2cc(O)ccc12 [Raloxifene hydrochloride] (20 µM),1.19,1.08,1.04,1.2,0.986 (inactive),0.932 (inactive),0.941 (inactive),0.976 (inactive),1.03 (inactive),1.01 (inactive),1.01 (inactive),0.917 (inactive)
C#C[C@]1(OC(C)=O)CC[C@H]2[C@@H]3CCC4=CC(=NO)CC[C@@H]4[C@H]3CC[C@@]21CC (mixture of isomers) [Norgestimate] (20 µM),1.25,0.998,1.01,0.991,1.01 (inactive),0.656 (inactive),0.888 (inactive),1.05 (inactive),0.985 (inactive),1.02 (inactive),0.993 (inactive),0.905 (inactive)
O=C(CCNNC(=O)c1ccncc1)NCc1ccccc1 [Nialamide] (20 µM),0.952,0.991,1.02,0.89,1.03 (inactive),1.01 (inactive),1 (inactive),0.997 (inactive),1 (inactive),1.03 (inactive),0.998 (inactive),1.01 (inactive)
